The source of these data is PMC10668032, “Altered binding affinity of SIX1-Q177R correlates with enhanced WNT5A and WNT pathway effector expression in Wilms tumor”.

The full ranking holds about 33,000 sequences; the median of “e-score” is about -0.053, and the highest 2% start at about 0.38. This is one part of a sample in which the highest values are shown more often than they occur.

This test deals with T1, SIX1 homeodomain (reference allele) (human, UniProt Q15475 108-198).
T1 sequence: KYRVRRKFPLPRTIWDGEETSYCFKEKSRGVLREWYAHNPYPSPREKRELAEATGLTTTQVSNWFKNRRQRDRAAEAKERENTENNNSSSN
Kind of test: universal protein binding microarray; Universal all-10-mer PBM (8x60K, AMADID 030236), 300 nM GST-tagged protein, Alexa Fluor 488 anti-GST; buffer, salt, pH and temperature not stated (as in Berger); high values mean tight binding. Conditions: protein: ivt; tags: N-terminal GST; dsDNA, one strand shown. In outline: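 Homeodomains carrying a GST tag were produced by in vitro transcription/translation, then quantified by anti-GST western blot against a recombinant GST standard curve. Duplicate applications at 300 nM final concentration were made to universal 'all 10-mer' protein binding microarrays in 8×60K format. The Universal PBM Analysis Suite was used to express binding as 8-mer E-scores.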
For the sequence GCATCCGA, the binding signal stood at 0.203 ± 0.0461 E-score.
The figure for GATCGCGA is 0.3375 ± 0.00196 E-score; for ACCCCCTA it is 0.258 ± 0.0368 E-score; for AGGGATTA it is 0.305 ± 0.032 E-score.
Take ATACCTGG: the binding signal worked out at 0.27 ± 0.0557 E-score.
The figure for AACACCAC is 0.255 ± 0.026 E-score; for CTTGGATA it is 0.236 ± 0.024 E-score; for ACTACCTA it is 0.157 ± 0.0187 E-score.
The figure for ATATAGAG is 0.202 ± 0.0348 E-score.
Under CAGTATGA stands 0.151 ± 0.0873 E-score.
Consider ATCATGCC, for which the binding signal amounted to 0.244 ± 0.0171 E-score.
The figure for GAGGTATC is 0.4767 ± 0.00464 E-score.
Take CTGCGATC: the binding signal was 0.322 ± 0.0185 E-score.
Under GATCGAGC stands 0.218 ± 0.00887 E-score.
For GATATTAA, the binding signal amounted to 0.31 ± 0.0894 E-score.
With CCGATATC, the binding signal was determined as 0.457 ± 0.0156 E-score.
Under GGATATTA stands 0.355 ± 0.0417 E-score; under ATAGGATG, 0.211 ± 0.00535 E-score.
As to GAGCAATA, the binding signal was found to be 0.151 ± 0.0211 E-score.
In the case of GCGATCAA, the binding signal was found to be 0.18 ± 0.0413 E-score.
With GACTATAC, the binding signal stood at 0.237 ± 0.00521 E-score.
The figure for ACCCGGAT is 0.411 ± 0.0469 E-score; for GGTACACC it is 0.298 ± 0.064 E-score.
Under ATCGCACG stands 0.2071 ± 0.000375 E-score; under CAGATTGA, 0.219 ± 0.0123 E-score; under ATCCCCCC, 0.423 ± 0.0283 E-score.
Under TATATTCA stands 0.166 ± 0.0205 E-score.
As to GGGGCGGA, the binding signal was 0.159 ± 0.113 E-score.
Under CACGATCC stands 0.342 ± 0.0744 E-score; under GAACTATC, 0.23 ± 0.0598 E-score.
The figure for AATCCGGC is 0.228 ± 0.0229 E-score; for ACGTCTCA it is 0.322 ± 0.0324 E-score; for CAGGGATC it is 0.42 ± 0.0412 E-score.
Turning to AATCCGAT, the binding signal turned out to be 0.3407 ± 0.0025 E-score.
Under AAGAGTAT stands 0.277 ± 0.117 E-score; under GGGCTCAC, 0.268 ± 0.0467 E-score.
The figure for AGTAATAT is 0.236 ± 0.0691 E-score.
Under AGTATACG stands 0.26 ± 0.0621 E-score; under CTGTGATC, 0.328 ± 0.00414 E-score.
Turning to CAAACCCG, the binding signal was 0.174 ± 0.0382 E-score.
Turning to AGAGATCA, the binding signal came to 0.302 ± 0.0481 E-score.
The figure for GATACTGA is 0.42285 ± 0.000276 E-score; for CGATATAC it is 0.405 ± 0.0197 E-score.
Under AGGGATCA stands 0.4493 ± 0.00351 E-score.
The figure for CAGATTAA is 0.217 ± 0.0579 E-score; for GTAACCCA it is 0.169 ± 0.0635 E-score.
On to ATCATTTC, for which the binding signal came out at 0.1962 ± 0.00187 E-score.
Regarding GGGGGATA, the binding signal was 0.4424 ± 0.00147 E-score.
Under AGATATCC stands 0.442 ± 0.0272 E-score; under ATCGTGGG, 0.163 ± 0.0327 E-score; under AGACCATA, 0.19 ± 0.0814 E-score.
The figure for CGTAATAC is 0.256 ± 0.0115 E-score.
The figure for AAGATACA is 0.265 ± 0.0451 E-score; for GGGTATAA it is 0.375 ± 0.0497 E-score; for ATAGCATA it is 0.218 ± 0.00716 E-score.
Regarding CGATCGAG, the binding signal stood at 0.21 ± 0.0298 E-score.
The figure for AGGATCAG is 0.368 ± 0.0142 E-score.
Under CTGATCCC stands 0.416 ± 0.02 E-score; under AGATCATC, 0.344 ± 0.0462 E-score; under GATCCCGA, 0.377 ± 0.0296 E-score.
In the case of CTTGGATC, the binding signal worked out at 0.295 ± 0.0145 E-score.
As for AGGCATAT, the binding signal amounted to 0.308 ± 0.0386 E-score.
With ATCGCGCG, the binding signal amounted to 0.213 ± 0.0714 E-score.
The figure for ACACCGCC is 0.321 ± 0.0533 E-score.
The figure for ATCACTTA is 0.273 ± 0.0813 E-score; for ACCCAGCT it is 0.181 ± 0.00331 E-score; for GTATCTAA it is 0.374 ± 0.0214 E-score.
Under ACTGATAT stands 0.442 ± 0.0273 E-score; under AGGATACC, 0.457 ± 0.00534 E-score.
CTATAATC: the binding signal was 0.157 ± 0.0879 E-score.
The figure for GTAGACAC is 0.182 ± 0.0638 E-score.
Under CGAGATAC stands 0.381 ± 0.00544 E-score; under ATCAAGGG, 0.258 ± 0.0527 E-score.
Under CCCGCGAG stands 0.206 ± 0.0166 E-score; under ACACCTGA, 0.281 ± 0.0355 E-score.
For CATCCGGC, the binding signal was found to be 0.226 ± 0.0528 E-score.
Under CCACACCG stands 0.151 ± 0.104 E-score; under CATACCCA, 0.208 ± 0.066 E-score.
Under ATGCAATA stands 0.192 ± 0.0352 E-score; under CCTGGATC, 0.251 ± 0.0575 E-score.
The figure for GATCCACA is 0.335 ± 0.0765 E-score.
For the sequence TGATCCCA, the binding signal was 0.3763 ± 0.00132 E-score.
Under CAGTATCA stands 0.465 ± 0.0101 E-score; under CGGCGATA, 0.3475 ± 0.00182 E-score; under ACACCCAC, 0.221 ± 0.0764 E-score.
Under CCGCATCC stands 0.159 ± 0.0829 E-score; under CTGATCTA, 0.2567 ± 0.000955 E-score.
Regarding ATAGGCAG, the binding signal came to 0.184 ± 0.025 E-score.
